# High-throughput results deposited in PubChem by National Center for Advancing Translational Sciences (NCATS).
# BAZ2B block: qHTS Assay for Inhibitors of BAZ2B. 360,000 compounds, 4.4% hits. AlphaScreen BAZ2B-H3K14Ac peptide displacement. Potency, µM (titrated, usually from 114 µM), inactives show at the top dose activity change, negative = inhibition, most hits filed as inhibitors. Bromodomain adjacent to zinc finger domain protein 2B (Homo sapiens), Q9UIF8. AID 504333, 2011; further: on the % scale 0 is the no-effect control and ±100 the full control effect; nearly all actives have a fitted effect of over 60% in size
#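 BAZ2B (50 nM) with biotin-H3(5-23)K14Ac peptide (50 nM) in PBS pH 7.4, 0.01% Tween-20, preformed 30 min, then compound 30 min at room temperature; top concentration 110uM. AlphaScreen streptavidin donor/nickel chelate acceptor beads (10 ug/mL final), 20 min dark, signal read.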
# PLK1 PBD block: qHTS for Inhibitors of PLK1-PDB (polo-like kinase 1 - polo-box domain): Primary Screen; Potency, µM, for the others: max response, negative = inhibition, actives largely listed as inhibitors; 360,000 compounds, 2.8% hits; Plk1 PBD binding of FITC phosphopeptide, fluorescence polarization; Serine/threonine-protein kinase PLK1 (Homo sapiens), P53350; further: series mostly up to about 57 µM; on the % scale 0 is the no-effect control and ±100 the full control effect; nearly all actives have a fitted effect of over 65% in size
# HP1b binding inh: HTS for Inhibitors of HP1-beta Chromodomain Interactions with Methylated Histone Tails; Chromobox protein homolog 1 (Homo sapiens), P83916; AlphaScreen HP1-beta / biotin-H3K9me3 peptide binding; Potency, µM (top dose mostly 114 µM), for the others: at the highest dose activity change, negative = inhibition, most hits filed as inhibitors; 390,000 compounds, 0.56% hits; further: nearly all actives have a fitted effect of over 70% in size
#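 HP1-beta protein (50 nM final) preincubated 30 min at room temperature with biotinylated H3(1-18)K9me3 peptide (50 nM) in PBS pH 7.4, 0.01% Tween-20, then compound added for 30 min. AlphaScreen streptavidin donor/nickel chelate acceptor beads (10 ug/mL final), 30 min dark, luminescence read.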
# JMJD2A Tudor: qHTS Assay for Inhibitors of JMJD2A-Tudor Domain | AlphaScreen JMJD2A-Tudor / H3K4me3 peptide binding | Lysine-specific demethylase 4A (Homo sapiens), O75164 | Potency, µM (doses to about 114 µM), without a hit: top-dose activity change, negative = inhibition, hits mostly inhibitors | AID 504339, 2011 | 390,000 compounds, 4.4% hits; further: on the % scale 0 is the no-effect control and ±100 the full control effect; nearly all actives have a fitted effect of over 50% in size
# VDR inhibitor: Inhibitors of the vitamin D receptor (VDR): qHTS; VDR-SRC2-3 peptide fluorescence polarization, 2 h; Potency, µM, for the others: max response, negative = inhibition, most hits filed as inhibitors; 400,000 compounds, 0.93% hits; further: on the % scale 0 is the no-effect control and ±100 the full control effect
#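 VDR–SRC2-3 interaction, FP format. Cmpds 23 nl via pintool, brief spin, 2 h ambient incubation.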
# L3MBTL1 inh: qHTS Assay for the Inhibitors of L3MBTL1 | AlphaScreen L3MBTL1–H3K9me1 peptide binding | Potency, µM (top dose mostly 57.1 µM), for the others: at the highest dose activity, negative = inhibition, most hits filed as inhibitors | 230,000 compounds, 0.66% hits | AID 485360, 2010; further: on the % scale 0 is the no-effect control and ±100 the full control effect; nearly all actives have a fitted effect of over 60% in size
#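 Read-out is AlphaScreen signal from streptavidin donor and nickel chelate acceptor beads (10 ug/mL final each) bridging L3MBTL1 (50 nM) and biotinylated K9-monomethylated H3(1-15) peptide (75 nM), after 30 min compound exposure at room temperature.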
# Active calls of the source: *; ? = inconclusive; / = not tested or not shown; [ ] = another dose, or the depositor's remark. A selection: hits, their analogues and other compounds. The true share with any hit is near 6.9%. The call rests on the fitted dose curve; in most records, active means well fitted curve in the direction sought with a large enough effect; inconclusive means small, poorly fitted or top-dose-only effect, or another doubt; inactive means no such curve, though single readings can be large; an effect the other way counts as inactive or inconclusive. Potency means the concentration at half of the fitted maximal effect.
SMILES,BAZ2B block,PLK1 PBD block,HP1b binding inh,JMJD2A Tudor,VDR inhibitor,L3MBTL1 inh
COc1ccc(N2CCN(C(CNS(=O)(=O)c3c(C)cc(C)cc3C)c3ccco3)CC2)cc1 (centres undefined),32µM*,/,-22%,22µM*,5%,/
c1csc(-c2nnc(N3CCOCC3)c3ccccc23)c1,-27%,-17%,1%,-2%[11.4 µM],12%,1%
COc1cccc(N2CCN(Cc3ccco3)CC2)c1,?,5%,?,8.9µM*,-17%,-4%
O=C1/C(=C\c2ccc(O)c(O)c2)N=C2CCCCCN12,?,49%,-4%,3.2µM*,-3%,?
C1CCN(Cc2nnnn2CC2CCCO2)CC1 (centres undefined),-35%,-5%,27%,-7%,5%,2%
CCOc1ccc(NC(=O)CN2C(=O)COc3ccc(S(=O)(=O)N4CCCCC4)cc32)cc1,-10%,27µM*,5%,?,-10%,/
COc1cccc(CN2CCc3nc(Nc4ccc5c(c4)OCCO5)ncc3C2)c1OC,35µM*,/,?,56µM*,9%,/
O=C1CCNc2cc3ccccc3cc21,?,21µM*,-33%,-28%,?,/
Cc1cc(NCCCn2ccnc2)n2ncc(-c3ccc(Cl)cc3)c2n1,?,-12%,-2%,?,-19%,-2%
Cc1nnc(NC(=O)c2ccc(S(=O)(=O)N3CCc4ccccc4C3)cc2)o1,79µM*,-15%,39%,-30%,-5%,46%
CSc1ccc(C2Nc3cccc4cccc(c34)N2)cc1,50µM*,-11%,18µM*,18µM*,-16%,-2%[2.29 µM]
CCC(=O)N1CCc2cc(S(=O)(=O)NCCC(=O)NCc3ccc(C)cc3)ccc21,/,/,21%,-11%,6%,/
CCC(=O)NC(c1ccc(OC)c(OC)c1)c1cc(Cl)c2cccnc2c1O (centres undefined),40µM*,-12%,41%,-24%,2%,16%
Cc1cc(C(C)(C)C)ccc1OCCn1ccnc1,35µM*,3%,?,14µM*,11%,/
C=C1C(=O)OC2CC1C(O)CC(C)=CCCC(C)=CC(O)CC2C (centres undefined),/,-7%,39%,-10%,?,/
CCOC(=O)C1=C(C)N=c2s/c(=C/c3ccc(OCC(=O)O)c(OC)c3)c(=O)n2C1c1ccc(Cl)cc1 (centres undefined),/,6%,32µM*,20µM*,?,/
Cc1sc(NC(=O)CCCC(=O)O)c(C(N)=O)c1-c1ccccc1,0%,30µM*,-33%,-23%,-10%,/
CCCCOc1ccc(C(C)NC(=O)CN2C(=O)CSc3ccc(S(=O)(=O)N4CCOCC4)cc32)cc1 (centres undefined),-1%,/,-9%,-21%,2%,/
COCCn1nnnc1C(c1ccc(OC)cc1)N1CCN(C(=O)c2ccco2)CC1 (centres undefined),-15%,-8%,31%,-15%,-7%,/
Cc1ccc(NC(=O)/C(C#N)=C/c2ccc(-c3ccc(Cl)c(C(=O)O)c3)o2)cc1C,-27%,/,-8%,-20%,-8%,/
CC(C)(C)NC(=O)CSc1nnc(-c2ccncc2)n1Cc1ccccc1,-19%,-4%,24%,0%,-3%,/
COc1ccc(CNCc2ccc3ccccc3c2)c(OC)c1,?,-6%,?,35µM*,7%,1%
Cn1nnnc1Sc1ncnc2scc(-c3ccc(S(C)(=O)=O)cc3)c12,/,/,/,-5%,/,/
O=C(NCCc1ccc(Cl)cc1)c1cc(-c2ccc(Cl)cc2)n[nH]1,-3%,/,24%,4%,11%,/
Cc1cc(NC2CCCCC2)nc(-c2ccccc2O)n1,56µM*,-2%,?,7.9µM*,-3%,16%
COc1cc(C(=S)N2CCOCC2)cc(OC)c1OS(=O)(=O)c1ccc(Cl)cc1,-5%,13µM*,?,-33%,89µM*,1%[2.29 µM]
